# Screening data as filed in PubChem.
# Sampled rows, rich in hits. Any-hit rate of the full collection: about 1.5%.
# TrxR1 inh = blocks rat thioredoxin reductase 1; O89049; recombinant rTrxR1, NADPH fluorescence consumption, selenite substrate; Potency, µM (highest dose often 114 µM), for inactives: at the top dose activity change, negative = inhibition, usual class: inhibitors; 1% of 390,000 active; AID 588453; also: potency is read from the fitted curve at half-maximal effect; nearly all actives have a fitted effect of over 65% in size
# Target sequence (O89049 whole entry, looked up): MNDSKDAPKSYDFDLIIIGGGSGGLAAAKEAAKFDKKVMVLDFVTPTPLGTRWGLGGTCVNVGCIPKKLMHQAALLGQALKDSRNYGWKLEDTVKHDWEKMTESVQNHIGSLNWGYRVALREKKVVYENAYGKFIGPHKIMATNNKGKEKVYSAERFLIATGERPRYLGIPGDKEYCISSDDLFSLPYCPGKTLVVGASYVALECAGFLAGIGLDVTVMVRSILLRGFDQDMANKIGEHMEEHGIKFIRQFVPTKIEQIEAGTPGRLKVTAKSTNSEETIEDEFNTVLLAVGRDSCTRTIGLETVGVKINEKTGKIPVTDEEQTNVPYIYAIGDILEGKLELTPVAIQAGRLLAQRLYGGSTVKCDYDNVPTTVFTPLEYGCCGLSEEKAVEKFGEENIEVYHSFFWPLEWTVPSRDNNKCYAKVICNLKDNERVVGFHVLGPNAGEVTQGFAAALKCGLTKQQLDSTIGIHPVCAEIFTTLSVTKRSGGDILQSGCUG
#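 Rat TrxR1 (90 nM in the dispensed reagent) was pre-reduced with 400 uM NADPH for 5 min at room temperature, then incubated with compound for 15 min. After 400 uM selenite was added, NADPH fluorescence (Ex 340/Em 450 nm) was followed for 8 min.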
# GALK inh = galactokinase (human) inhibition | Purified GALK, Kinase-Glo residual ATP luminescence | Potency, µM (doses to about 57.5 µM), for inactives: top-dose activity change, negative = inhibition, actives largely listed as inhibitors | 0.007% of 270,000 active | AID 1868; also: potency is read from the fitted curve at half-maximal effect
#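 Kinase-Glo Plus luminescence measured ATP left after a 1 h room-temperature reaction. The reaction used 5 nM GALK, 100 uM galactose and 35 uM ATP at pH 8.0 (20 mM HEPES, 5 mM MgCl2, 60 mM NaCl, 1 mM DTT, 0.01% BSA).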
# Coupling enz = inhibits coupling enzyme system, counter-screen for aldolase hits. activity change, negative = inhibition, % at 58.2 µM, hits read low. 0.67% of 290,000 active. AID 2472. coupling enzyme system counterscreen, AmpLite Red fluorescence; in the data active = activity change below about -30%
#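 Counterscreen of the coupled detection system alone, without aldolase: glyceraldehyde-3-phosphate coupling enzymes plus AmpLite Red readout. Compounds at 57.5 uM final, 10 min RT preincubation, 20 min RT reaction, fluorescence 525/598 nm.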
# USP1-UAF1 inh = USP1/UAF1 (human) deubiquitinase inhibition | O94782 | recombinant USP1/UAF1, Ub-Rhodamine cleavage fluorescence | Potency, µM (highest dose often 57.1 µM), without a hit: at the highest dose activity change, negative = inhibition, actives largely listed as inhibitors | 0.23% of 390,000 active | AID 743255; also: potency is read from the fitted curve at half-maximal effect; nearly all actives have a fitted effect of over 60% in size
#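 In this screen, compounds sit with the deubiquitinase complex (1nM) for 15 min at room temperature before Ub-Rho is added at 150nM final. Fluorescence rise is then followed for 6 reads every 60 seconds.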
# TrxR1 substrate = is turned over as a substrate by rat TrxR1; O89049; 0.01% of 390,000 active; AID 588456; Potency, µM (highest dose often 114 µM), for inactives: at the top dose activity change, negative = substrate turnover; purified TrxR1 substrate turnover, NADPH consumption readout; also: potency is read from the fitted curve at half-maximal effect; nearly all actives have a fitted effect of over 50% in size
#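 Rat TrxR1, dispensed at 90 nM, was prereduced with 400 uM NADPH (final) for 5 min at ~22 deg C, then incubated with compound 15 min before 400 uM selenite. A first-read NADPH fluorescence drop versus no-compound background flagged substrates.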
# Numbers without * were called inactive; i = inactive; ? = inconclusive; · = no result given; [ ] = dose if it differs, or a comment. Unless noted, calls follow the shape of the dose curve; as a rule, active = well fitted curve in the direction sought with a large enough effect; inconclusive = small, poorly fitted or top-dose-only effect, or another doubt; inactive = no such curve, though single readings can be large; an effect the other way counts as inactive or inconclusive. % is scaled to controls: 0 for no effect and ±100 for the full control effect.
SMILES,TrxR1 inh,GALK inh,Coupling enz,USP1-UAF1 inh,TrxR1 substrate
Cc1ccc(C)n1-c1ccccc1N,·,1.1%,-55.9*,·,·
CCCc1cc(=O)oc2c(CN3CCN(C)CC3)c(O)c(Cl)cc12,39.8µM*,5.5%,1.9,-20.2%,i
Cc1ccc(Sc2c([N+](=O)[O-])ncn2C)cc1,?,·,0.6,-4.4%,1.2%
COc1ccc(OC)c(-c2nnc3n2N=C(c2c(OC)cccc2OC)CS3)c1,·,·,-1.2,·,·
Cn1c(SCC(=O)N/N=C/c2ccco2)nc2ccccc21,19.5%,-0.7%,-9.6,-18.6%,-2.0%
Cc1ccc(/C=C/C(=O)Nc2ccc(N(C)C)cc2)o1,-15.1%,-0.5%,-5.4,-7.0%,-6.6%
O=C1CC(Nc2ccc(N3CCOCC3)cc2)C(=O)N1c1cccc(C(F)(F)F)c1 (stereo not given),?,0.3%,-36.3*,2.7%,0.0%
Cc1ccc2cc(CN(C(=O)c3ccco3)c3cccc(C)c3C)c(=O)[nH]c2c1,17.8µM*,-0.8%,1.2,-24.3%,6.0%
O=C(c1ccccc1)C(c1ccccc1)[n+]1csc2ccccc21 (stereo not given),1.0%,·,·,·,6.6%
COc1ccc(/C(O)=C2/C(=O)C(=O)N(CCN3CCOCC3)C2c2ccccn2)cc1 (stereo not given),50.1µM*,4.3%,-23.4,-0.8%,-3.3%
CN1/C(=C\C(=O)c2cccnc2)C(C)(C)c2ccccc21,-3.3%,-0.4%,-0.2,-16.0%,-6.3%
COC(=O)c1ccc(-c2nc3ccccc3[nH]2)cc1,56.2µM*,4.7%,0.5,-21.1%,926.2%
O=c1cc(-c2ccc(O)cc2)oc2cc(OC3OC(CO)C(O)C(O)C3O)c(C3OC(CO)C(O)C(O)C3O)c(O)c12 (stereo not given),·,·,2.5,·,·
O=C(CCl)N1c2ccccc2SCC1c1ccccc1 (stereo not given),1.26µM*,1.0%,2.2,?,7.4%
O=C1C=C(NC2=CC3OC(c4ccccc4)OCC3OC2=O)CCC1 (stereo not given),8.91µM*,-0.1%,0.9,-23.6%,-11.8%
Nc1cc(=O)[nH]c2c1CCC2,14.3%,·,·,·,9.2%[0.0914 µM]
O=[N+]([O-])c1ccc(O)c(C=Nc2cccc3ccccc23)c1,-28.8%,4.5%,-9.5,-11.8%,59.2%
CCc1ccc(C2C(C#N)=C(N)SC(N)=C2C#N)cc1,?,-0.4%,-16.4,?,-8.9%
O=C1Nc2ccc(S(=O)(=O)NCc3ccco3)c3cccc1c23,44.7µM*,·,·,-17.2%,9.1%
O=C(CCl)N1c2ccccc2OCC1c1ccccc1 (stereo not given),2.24µM*,-4.0%,4.1,-7.8%,5.2%
CC(NC(=O)/C(C#N)=C/c1ccc(Cl)c([N+](=O)[O-])c1)c1ccccc1 (stereo not given),39.8µM*,-3.0%,-11.0,-25.3%,-5.1%
COc1ccc(CCC(=O)NO)cc1,9.1%,·,·,·,-3.6%
O=C1C(Nc2ccccc2)=C(N2CCCCC2)C(=O)c2ccccc21,?,-0.5%,-49.5*,25.1µM*,5.8%
CCN(CC)Cc1c(NC(=O)c2ccccc2)sc(C)c1C,7.08µM*,-0.9%,-2.9,-6.1%,3.3%
c1ccc(CC[n+]2ccncc2)cc1,-23.7%,·,·,·,-0.7%
SMILES,TrxR1 inh,GALK inh,Coupling enz,USP1-UAF1 inh,TrxR1 substrate
Cc1ccc(-c2c(C#N)c(N)nc3c2CCCC3)o1,31.6µM*,-1.9%,0.9,-8.3%,13.3%
COC(=O)C1=C(C)NC(=S)NC1c1ccc(-c2cc(Cl)ccc2Cl)o1 (stereo not given),31.6µM*,-1.3%,0.3,-24.8%,2.9%
O=C1C=C(c2ccccc2)C(=O)N1Nc1ccccc1,3.16µM*,0.4%,0.7,-6.3%,12.3%
O=C(COc1ccc([N+](=O)[O-])cc1)Nc1ccc2c(c1)OCO2,24.2%[57.1 µM],0.2%,0.3,-0.3%,-5.4%[57.1 µM]
COC(=O)c1ccc(/C=C/C(=O)OCC(=O)Nc2ncc(Cl)cc2Cl)cc1,-2.4%,·,·,-22.6%,-2.3%
COC(=O)C(CC(=O)c1ccc(C)cc1)n1nc(C)cc1C (stereo not given),?,-4.5%,6.0,-22.7%,12.4%
O=C(c1cccc2ccccc12)N1CCN(S(=O)(=O)c2ccccc2)CC1,14.0%,·,·,·,0.6%
O=C(CC(=O)N/N=C/c1c(F)cccc1Cl)NCc1ccccc1,16.8%,10.8%,-39.3*,-11.0%,3.8%
Cc1cc(C(=O)Nc2nnc(C(F)(F)F)s2)cs1,14.7%,5.8%,-34.6*,-13.8%,4.0%
Nc1cc(Nc2ccccc2)c2nonc2c1[N+](=O)[O-],0.7%,·,0.6,-4.2%,6.0%
CC1=NN(Cc2ccccc2)C(=O)C1C(c1ccc(Cl)cc1)C(C#N)C#N (stereo not given),25.1µM*,-0.4%,3.9,-17.5%,-9.2%
Cc1c(O)c2c(c(C(=O)/C=C/c3ccccc3)c1O)OC(C)(C)C=C2,?,·,·,·,-5.1%
CCNC(=O)c1c(NC(=O)c2nc(SC)ncc2Cl)sc2c1CCCC2,4.4%,·,·,·,1.0%
CCS(=O)(=O)n1nc(-c2ccc(C)cc2)nc1N,19.8%,-0.8%,0.1,-14.3%,7.0%
CCCCc1cc(=O)oc2c(CN(CC)CC)c(O)c(Cl)cc12,?,-2.7%,4.3,-20.8%,i
O=c1[nH]c2c(-c3nc(-c4ccc(Cl)cc4)cs3)c(O)cn2c2ccccc12,24.2%[0.0914 µM],·,·,·,-5.1%
O=C(COC(=O)/C=C/c1ccco1)NCc1ccccc1,10.1%[57.1 µM],-1.5%,1.7,-11.2%,5.5%[57.1 µM]
CCOC(=O)C1=C(C)N(C)C(C)=C(C(=O)OCC)C1c1cccnc1,-14.8%[57.1 µM],1.9%,4.4,1.8%,-7.6%[57.1 µM]
COC(=O)c1[nH]c(C)c(/C(O)=C2\C(=O)C(=O)N(CCCN3CCOCC3)C2c2ccccn2)c1C (stereo not given),25.1µM*,-0.2%,-19.8,-0.3%,-7.2%
O=S(=O)(/C(=C\c1ccc(C(F)(F)F)cc1)c1nc2ccccc2[nH]1)c1ccccc1,4.47µM*,·,·,-38.5%,-2.2%
O=C1NC(=O)C(Cc2ccc(OCCN3COc4ccccc4C3=O)cc2)S1 (stereo not given),·,·,1.9,·,·
O=C(O)c1cc(N2C(=O)C=CC2=O)cc(N2C(=O)C=CC2=O)c1,0.224µM*,·,·,-7.1%,-3.0%
CC(C)CCC[C@@H](C)[C@@H]1CC[C@H]2C3=CC=C4CC(O)CC[C@]4(C)[C@H]3CC[C@@]21C (stereo not given in full),·,·,-2.2,·,·
COc1ccccc1NC1=C(N2CCCCC2)C(=O)c2ccccc2C1=O,-11.0%[11.4 µM],1.3%,-50.8*,17.8µM*,-9.3%[11.4 µM]
CCSc1nc2c(c(-c3ccc(C)o3)c1C#N)CCCC2,12.8%[11.4 µM],-3.8%,5.3,-21.7%,-21.1%[11.4 µM]
Nc1ccc(/C=C/c2cc(Cl)nc3ccccc23)cc1,6.4%,·,·,·,-5.0%
Cc1ccc(S(=O)(=O)N2CCN(S(=O)(=O)c3ccc4c(c3)OCCCO4)CC2)cc1,16.8%,·,·,·,1.8%
Cn1ncc(N=Cc2c(O)ccc3ccccc23)c1C(=O)N1CCOCC1,3.5%,·,·,-7.6%,0.8%
CON(C)C(=O)CC1(CN(Cc2ccccc2)C(=O)OC(C)(C)C)CCCCC1,-0.9%,·,·,-25.5%,-3.3%
